The source of these data is ChEMBL document CHEMBL4888484, “Replenishing the malaria drug discovery pipeline: Screening and hit evaluation of the MMV Hit Generation Library 1 (HGL1) against asexual blood stage Plasmodium falciparum ,using a nano luciferase reporter read-out” (2022).

The whole screen tested about 150,000 compounds, of which about 540 (0.36%) showed an effect of 50% or more. Many of the other results were omitted from the sample, so strong results are more common in it than they were.

For this experiment, the system named is Plasmodium falciparum. Nature of the experiment: Primary screen in NF54 nanoGlo assay, in single point, at 2uM, 72h; a lower Z score goes with more inhibition. The settings on record: timepoint 72 hour. Type of experiment: functional, Erythrocyte.
A word on the % Inhibition: it is the relative decrease from the control value, in per cent. `Cn1nc(C(=O)N2CCC3(CC2)OCCO3)c2ccccc2c1=O`: the “% Inhibition” value is recorded as -14% and the Z score stood at 2.25.

In the case of `COCCn1ccc(C(=O)N[C@H]2CCc3nc(C(C)C)nn3C2)n1`, the “% Inhibition” value worked out at 71% and the Z score is on record as -11.17.

Turning to `C=CCCC(CN1C[C@H]2CC=CC[C@H]2C1)Oc1ncc(F)cn1` (some centres not stated), the “% Inhibition” value worked out at 75% and the Z score is listed as -13.95.

Turning to `Cc1ccc(C)n1[C@@H](Cc1cnc[nH]1)C(=O)O`, the “% Inhibition” value turned out to be -1% and the Z score is given as 0.15.

As to `COc1ccc(-c2csc(-n3cc(C4=CCN(CCO)CC4)cn3)n2)cc1`, the “% Inhibition” value came to 50% and the Z score was -5.49.

With `CCCc1cncnc1N1C[C@H]2CC[C@@H](C1)N(CCC)C2`, the “% Inhibition” value is 7% and the Z score is on record as -1.29.

With `CC(Cc1ccccc1Br)NC(C)c1cccnc1` (configuration not stated), the “% Inhibition” value is recorded as 2% and the Z score came out at -0.27.

For `Cc1ccc(CNc2ncnc3[nH]ncc23)c(-n2cc(Cl)cn2)n1`, the “% Inhibition” value came out at 12% and the Z score was -2.28.

For `CN1CCC2CCN(C(=O)Nc3nccs3)C2C1` (configuration not stated), the “% Inhibition” value worked out at -8% and the Z score is listed as 0.77.

For `C=CCCC(CN1C[C@H]2CC=CC[C@H]2C1)Oc1ncccn1` (some centres not stated), the “% Inhibition” value is -8% and the Z score was 1.33.

As to `CN(C(=O)CCC(F)(F)F)C1CC2CCC(C1)N2` (configuration not stated), the “% Inhibition” value is -19% and the Z score is 1.62.

`c1cc2c(cc1CCN1CCCC1)CCO2`: the “% Inhibition” value is -12% and the Z score came to 1.27.

For `O=C(COc1ccccc1)N1CCCCC[C@@H]1CN1CCCC1`, the “% Inhibition” value is listed as 1% and the Z score is -0.2.

As for `COCCN1C[C@@H]2CC[C@H]1CN(C(=O)c1cc(C(C)C)on1)C2`, the “% Inhibition” value is 4% and the Z score is on record as -0.35.

`Cc1ccc2c(c1)CCCN2C(=O)CN1CC=C(c2cnn(C)c2)CC1`: the “% Inhibition” value was 55% and the Z score is given as -3.45.

As to `CCC(CC)c1cc([C@H]2CN3CC[C@H]2C[C@@H]3CNS(=O)(=O)Cc2ccccc2)nc(-c2ccncc2)n1`, the “% Inhibition” value is on record as 75% and the Z score is -9.43.

As to `CC(C)c1ncc(C(=O)N[C@H]2CN3CCC2CC3)cn1`, the “% Inhibition” value is on record as 2% and the Z score is given as -0.19.

In the case of `O=C(CNc1ccc(Cl)c(F)c1)N1CCC2(CC1)OCCO2`, the “% Inhibition” value is 28% and the Z score was found to be -3.19.

For the molecule `O=C(c1ccncc1F)N1C[C@H]2CC[C@@H](C1)N(CC1CC1)C2`, the “% Inhibition” value is given as 2% and the Z score is on record as -0.29.

As to `CCCS(=O)(=O)Nc1ccc(=O)n2c1[C@@H]1C[C@@H](CN(C(=O)Nc3ccc(F)cc3)C1)C2`, the “% Inhibition” value is 27% and the Z score worked out at -3.06.

`CN1CCN(CC(=O)N2CCC3(CC2)OCCO3)c2ccc(Cl)cc21`: the “% Inhibition” value stood at -13% and the Z score is listed as 2.46.

Take `CC(C)(N)Cc1ccc(C(F)(F)F)cc1`: the “% Inhibition” value was 1% and the Z score is -0.09.

Consider `Fc1cnc(N2C[C@@H](c3ccccc3)[C@@H]3[C@H]2C2CCN3CC2)nc1`, for which the “% Inhibition” value came to -13% and the Z score is 2.17.

Turning to `Clc1cccc2c(N3CC[C@]4(CCNC4)C3)ccnc12`, the “% Inhibition” value is given as 23% and the Z score amounted to -3.12.

Regarding `N#Cc1ccc(N[C@H]2CCN(C3CCOCC3)C2=O)cc1C(F)(F)F`, the “% Inhibition” value is given as 1% and the Z score turned out to be -0.05.

Take `Fc1cc(CNCC(F)F)ccc1Cl`: the “% Inhibition” value is -7% and the Z score was 0.98.

Turning to `CC(C)n1ccc(C(=O)NC2CC(C(=O)O)c3ccccc32)n1` (configuration not stated), the “% Inhibition” value is -1% and the Z score is given as 0.16.

In the case of `O=C(NCc1ccccc1)N1Cc2ccccc2-n2cccc2[C@H]1c1ccccc1`, the “% Inhibition” value is reported as -9% and the Z score was determined as 1.11.

As for `O=C(Cc1c[nH]c2ccccc12)N1CCN(Cc2nnn3c2CO[C@H](c2cccc(F)c2)C3)CC1`, the “% Inhibition” value is -6% and the Z score was 0.79.

Consider `C=CCCC(CN1C[C@H]2CC=CC[C@H]2C1)Oc1ccnc(C)n1` (some centres not stated), for which the “% Inhibition” value was 3% and the Z score was found to be -0.6.

As for `O=C(c1ccccc1)c1cc(Cl)ccc1NC(=O)C1CCN(C(=O)c2ccco2)CC1`, the “% Inhibition” value amounted to 1% and the Z score is on record as -0.14.
